Compound activity: PubChem BioAssay, National Center for Advancing Translational Sciences (NCATS)
An excerpt weighted towards active compounds, which were near 9.2% of everything screened.
ELG1 genotoxic = induces genotoxicity in HEK293T cells with luciferase-tagged ELG1; HEK293T ELG1-luciferase reporter, luminescence, 16 h; Potency, µM (highest dose often 46 µM), for the others: at the top dose activity change, positive = activation, usual class: activators; 330,000 compounds, 1.3% hits; AID 504466; also: % of control where 0% means no effect; nearly all actives have a fitted effect of over 60% in size
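Genotoxic stress is detected as increased luminescence from luciferase-tagged ELG1 in HEK293T cells, measured with ONE-Glo after a 16 hr treatment at 37 °C.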
Rab9 promoter act = activates the Rab9 promoter | Huh7 Rab9 promoter-luciferase reporter, luminescence, 24 h | Potency, µM (series often up to 9.22 µM), inactives show at the top dose activation, negative = inhibition, usual class: activators | 320,000 compounds, 2.8% hits; also: % of control where 0% means no effect; nearly all actives have a fitted effect of over 60% in size
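Cell-based reporter: Huh7 stable for Rab9 promoter-driven luciferase, plated in reduced-serum medium with 10% FBS at 1500 cells/well, compound-treated 24 h at 37 °C, luminescence read after 10 min reagent.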
FLuc counter = inhibits or activates purified firefly luciferase, miR-21 counter-screen; P08659; purified FLuc, Km substrates, luminescence inhibition; Potency, µM (top dose mostly 57.5 µM), for the others: at the highest dose activity change, negative = inhibition, most hits filed as inhibitors; 360,000 compounds, 6.9% hits; AID 588342;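 also: plate controls were vehicle for no effect and reference inhibitor for full effect; nearly all actives have a fitted effect of over 55% in size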
Target sequence (P08659 whole entry, looked up): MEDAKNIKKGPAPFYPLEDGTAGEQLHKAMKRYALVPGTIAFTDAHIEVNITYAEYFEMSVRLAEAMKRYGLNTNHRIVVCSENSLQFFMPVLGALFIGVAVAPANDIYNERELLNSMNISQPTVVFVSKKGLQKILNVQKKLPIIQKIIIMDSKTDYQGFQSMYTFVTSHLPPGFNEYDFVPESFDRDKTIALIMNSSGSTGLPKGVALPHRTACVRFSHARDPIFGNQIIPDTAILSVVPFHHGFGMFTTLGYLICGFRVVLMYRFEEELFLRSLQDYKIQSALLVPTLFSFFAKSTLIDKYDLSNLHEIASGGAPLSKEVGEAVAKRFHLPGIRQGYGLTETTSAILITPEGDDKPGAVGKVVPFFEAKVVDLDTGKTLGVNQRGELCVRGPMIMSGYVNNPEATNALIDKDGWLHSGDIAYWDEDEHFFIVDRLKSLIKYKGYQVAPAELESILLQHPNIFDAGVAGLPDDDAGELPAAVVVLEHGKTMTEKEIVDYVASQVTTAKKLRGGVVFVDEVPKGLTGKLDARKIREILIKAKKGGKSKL
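Purified P. pyralis luciferase, 10 nM final, with Km-level 10 uM D-luciferin and 10 uM ATP in 50 mM Tris acetate pH 7.5, 10 mM Mg acetate, 0.01% Tween-20, 0.05% BSA; 6-point qHTS titration about 60 µM downward; luminescence read.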
ELG1 DNA repair = ELG1-dependent DNA repair inhibition. HEK293T ELG1-luciferase reporter, luminescence, 16 h; DNA damage induced by 5-fluorouridine. Potency, µM (top dose mostly 46.1 µM), for inactives: at the top dose activity change, negative = inhibition, usual class: inhibitors. 330,000 compounds, 2.3% hits. AID 504467; also: % is scaled to controls: 0 for no effect and ±100 for the full control effect; nearly all actives have a fitted effect of over 55% in size
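Luminescence from the luciferase reporter, measured 30 min after ONE-Glo reagent at room temperature, was the read-out. Beforehand, 2,000 cells per well were exposed for 16 hr at 37 °C to 5-fluorouridine together with compound or vehicle.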
SMN2 splice enh = enhancers of SMN2 splice variant expression | HEK293 SMN2-luciferase splicing reporter, luminescence, 30-36 h | Potency, µM (series often up to 46.1 µM), for inactives: at the top dose activity change, positive = activation, hits mostly activators | 210,000 compounds, 2.8% hits; also: % of control where 0% means no effect; nearly all actives have a fitted effect of over 55% in size
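HEK293 cells carry an SMN2 minigene-luciferase reporter in which exon 7 inclusion puts luciferase in frame. Cells were seeded at 2000 cells/well, attached for 10-12 hours, then exposed to compounds for 30-36 hours at 37C before ONE-Glo luminescence.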
NPC1 promoter act = activators of NPC1 promoter; Huh7 NPC1 promoter luciferase reporter, 24 h; 320,000 compounds, 2.4% hits; Potency, µM (top dose mostly 9.22 µM), for the others: at the highest dose activation, most hits filed as activators; also: % of control where 0% means no effect; nearly all actives have a fitted effect of over 60% in size
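Quantitative HTS used a cell-based reporter: Huh7 cells stably bearing the NPC1 promoter upstream of luciferase were treated with compounds for 24 h, and promoter activation was read as luminescence.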
* marks the source's active call; other numbers are inactive results; [ ] = dose if it differs, or a comment. Calls follow the shape of the dose curve; as a rule, active = well fitted curve in the direction sought with a large enough effect; inconclusive = small, poorly fitted or top-dose-only effect, or another doubt; inactive = no such curve, though single readings can be large; an effect the other way counts as inactive or inconclusive. Potency is read from the fitted curve at half-maximal effect.

How did COc1ccc(/C(N)=N/OC(=O)CCC2CCCC2)cc1 do in these assays?
ELG1 genotoxic: -1%; Rab9 promoter act: 9%; FLuc counter: 5%; ELG1 DNA repair: -3%; NPC1 promoter act: 1%

How did C/C(=N\NC(=O)OC(C)(C)C)c1ccccc1Br do in these assays?
ELG1 genotoxic: inconclusive; Rab9 promoter act: inconclusive; FLuc counter: 21µM*; ELG1 DNA repair: inconclusive; SMN2 splice enh: 12%; NPC1 promoter act: inconclusive

How did COc1cc2[nH]c(=O)n(CCCC(=O)NCc3ccccc3)c(=O)c2cc1OC do in these assays?
FLuc counter: -5%; SMN2 splice enh: -13%

How did CCN(CC)c1ccc(NC(=O)c2ccccc2F)cc1 do in these assays?
ELG1 genotoxic: inconclusive; Rab9 promoter act: 0.56µM*; FLuc counter: 6µM*; ELG1 DNA repair: inconclusive; SMN2 splice enh: 11µM*; NPC1 promoter act: inconclusive

What do the screens show for `CCc1cc(C(=O)NNC(=S)NCc2ccccc2)cs1`?
ELG1 genotoxic: 1%; Rab9 promoter act: 0%; FLuc counter: -13%; ELG1 DNA repair: 18%; SMN2 splice enh: -15%; NPC1 promoter act: -3%

What do the screens show for `O=C(c1ccccc1)c1cc2ccccc2o1`?
ELG1 genotoxic: inconclusive; Rab9 promoter act: inconclusive; FLuc counter: 15µM*; ELG1 DNA repair: inconclusive; SMN2 splice enh: -6%; NPC1 promoter act: inconclusive

Results for O=C(NCc1cccs1)c1cc(-c2cccc(Cl)c2)on1 ?
ELG1 genotoxic: inconclusive; Rab9 promoter act: inconclusive; FLuc counter: -2%; ELG1 DNA repair: inconclusive; SMN2 splice enh: -1%; NPC1 promoter act: 26%

Results for Cc1ccc(CNC(=O)c2cccc3c2C(=O)c2ccc(N4CCOCC4)cc2S3(=O)=O)cc1 ?
ELG1 genotoxic: -7%; Rab9 promoter act: -4%; FLuc counter: -2%; ELG1 DNA repair: 12µM*; NPC1 promoter act: 0%

Results for Cc1ccc(C)c(OCC(=O)O/N=C(\N)c2cccnc2)c1 ?
ELG1 genotoxic: 4%; Rab9 promoter act: 11%; FLuc counter: -18%; ELG1 DNA repair: inconclusive; NPC1 promoter act: -1%

Results for CCC(C(=O)Nc1cc(F)ccc1F)n1nc(-c2cc(C)ccc2C)ccc1=O (stereo not given) ?
FLuc counter: -15%; SMN2 splice enh: 8%

What do the screens show for `COc1ccc(OC)c(C(=O)Cn2nnc(-c3ccc(N4CCOCC4)cc3)n2)c1`?
ELG1 genotoxic: -7%; Rab9 promoter act: 1%; FLuc counter: 9.5µM*; ELG1 DNA repair: inconclusive; NPC1 promoter act: 0%

Results for CCOC(=O)c1c(C)[nH]c(N=Nc2cccc(OC)c2)c1C ?
ELG1 genotoxic: inconclusive; Rab9 promoter act: 1.1µM*; FLuc counter: 1.7µM*; ELG1 DNA repair: inconclusive; SMN2 splice enh: 14µM*; NPC1 promoter act: 1.8µM*

How did CC(C)CN=C(NS(=O)(=O)c1ccccc1)C(Cl)(Cl)Cl do in these assays?
ELG1 genotoxic: -21%; Rab9 promoter act: -19%; FLuc counter: -3%; ELG1 DNA repair: inconclusive; SMN2 splice enh: 4%; NPC1 promoter act: -17%

What do the screens show for `CN(C)c1ccc(NC(=O)/C=C/c2ccccc2Cl)cc1`?
ELG1 genotoxic: inconclusive; Rab9 promoter act: 2.5µM*; FLuc counter: 1.2µM*; ELG1 DNA repair: inconclusive; SMN2 splice enh: 20µM*; NPC1 promoter act: inconclusive

How did COC(=O)CNc1c(-c2ccccn2)nc2ccc(Br)cn12 do in these assays?
ELG1 genotoxic: 1.3µM*; Rab9 promoter act: 0.89µM*; FLuc counter: 3.4µM*; ELG1 DNA repair: inconclusive; SMN2 splice enh: 5µM*; NPC1 promoter act: 1.6µM*

What do the screens show for `Cc1cc(N2CCC(C(=O)Nc3ccc(F)cc3C)CC2)n2nc(C)c(-c3ccc(Cl)cc3)c2n1`?
FLuc counter: -2%; SMN2 splice enh: 12%

Results for NC(=O)c1ccc(-c2noc(-c3cccc(Cl)c3)n2)cc1 ?
ELG1 genotoxic: inconclusive; Rab9 promoter act: inconclusive; FLuc counter: inconclusive; ELG1 DNA repair: inconclusive; NPC1 promoter act: 2.5µM*

Results for O=C(/C=C/N1CCOCC1)c1cc2ccccc2o1 ?
ELG1 genotoxic: inconclusive; Rab9 promoter act: 4µM*; FLuc counter: 9.5µM*; ELG1 DNA repair: inconclusive; SMN2 splice enh: 11µM*; NPC1 promoter act: 3.5µM*

Results for COc1ccc(OC)c(C2C(C(=O)c3ccco3)=C(O)C(=O)N2CC2CCCO2)c1 (stereo not given) ?
ELG1 genotoxic: 3%; Rab9 promoter act: -6%; FLuc counter: 0%; ELG1 DNA repair: 4%; NPC1 promoter act: 2%

Results for CCCOc1ccccc1C1NC(=O)NC(C)=C1C(=O)OCc1ccccc1 (stereo not given) ?
ELG1 genotoxic: -12%; Rab9 promoter act: -3%; FLuc counter: -3%; ELG1 DNA repair: 16µM*; NPC1 promoter act: -6%

What do the screens show for `COc1ccccc1C(=O)Nc1nc2cc3c(cc2s1)OCO3`?
ELG1 genotoxic: inconclusive; Rab9 promoter act: 1.6µM*; FLuc counter: 0.54µM*; ELG1 DNA repair: inconclusive; NPC1 promoter act: 1.8µM*

How did CCOC(=O)Cn1nc(/C=C/c2ccc(C(C)C)cc2)ccc1=O do in these assays?
ELG1 genotoxic: 1%; Rab9 promoter act: 13%; FLuc counter: 11µM*; ELG1 DNA repair: inconclusive; SMN2 splice enh: -11%; NPC1 promoter act: 22%

Results for Cc1nc2ccccn2c1C(=O)N/N=C/c1ccc([N+](=O)[O-])cc1 ?
ELG1 genotoxic: 1%; Rab9 promoter act: -13%; FLuc counter: 2%; ELG1 DNA repair: -1%; NPC1 promoter act: 2%

What do the screens show for `O=C(CNS(=O)(=O)c1ccc(Br)s1)NCc1ccccc1`?
ELG1 genotoxic: 0%; Rab9 promoter act: -2%; FLuc counter: 0%; ELG1 DNA repair: -3%; NPC1 promoter act: 1%

How did CCOC(=O)c1c(S(=O)(=O)N2CCCC(C(=O)Nc3cc(C)ccc3OC)C2)c(C)n(C)c1C (stereo not given) do in these assays?
FLuc counter: -5%

Results for Cc1cnc(NC(=O)Nc2ccc(Cl)cc2)s1 ?
ELG1 genotoxic: inconclusive; Rab9 promoter act: -31%; FLuc counter: 4.8µM*; ELG1 DNA repair: inconclusive; SMN2 splice enh: 173%; NPC1 promoter act: 14%
